The assay relates to A549. Kind of assay: relative viability (normalised to negative control = 1, bortezomib = 0) (fraction); higher = less cytotoxic. Conditions: inflammatory serum-free RHB-A with cytokines + LPS, 5 d + 24 h CellTiter-Blue. (Alamar Blue is a resazurin reagent that responds to reducing activity.)
Where [1] appears, read: compound 30 nM, GSK126 pretreatment: 5 uM GSK126.
The mark [2] stands for this setting: compound 30 nM, GSK126 pretreatment: none (vehicle).
The mark [3] stands for this setting: compound 300 nM, GSK126 pretreatment: 5 uM GSK126.
The mark [4] stands for this setting: compound 300 nM, GSK126 pretreatment: none (vehicle).

Structures can show the parent of a compound that is named as a salt. ± gives the standard deviation of the averaged measurements.

Turning to `Nc1nc(F)nc2c1ncn2[C@@H]1O[C@H](COP(=O)(O)O)[C@@H](O)[C@@H]1O` [Fludarabine; Fludarabine phosphate], the relative viability amounted to 0.858 ± 0.071 under setting [1], 0.879 ± 0.098 under setting [2], 0.891 ± 0.089 under setting [3] and 0.842 ± 0.055 under setting [4].

Regarding `C[C@@H](CN1CC(=O)NC(=O)C1)N1CC(=O)NC(=O)C1` [Dexrazoxone; Dexrazoxane], the relative viability is 0.828 ± 0.054 under setting [1], 0.832 ± 0.093 under setting [2], 0.859 ± 0.048 under setting [3] and 0.908 ± 0.13 under setting [4].

For the molecule `Cc1cc(C(C)Nc2ccccc2)c2nc(N3CCOCC3)cc(=O)n2c1` (stereo unspecified), the relative viability by setting is: under setting [1], 0.763 ± 0.083; under setting [2], 0.782 ± 0.067; under setting [3], 0.737 ± 0.093; under setting [4], 0.8 ± 0.1.

With `Nc1ncn([C@@H]2O[C@H](CO)[C@@H](O)[C@H]2O)c(=O)n1` [Azacitidine; 5-azacytidine], the relative viability reads like this: under setting [1], 0.841 ± 0.27; under setting [2], 0.854 ± 0.13; under setting [3], 0.903 ± 0.15; under setting [4], 0.996 ± 0.13.

Take `COc1cc([C@@H]2c3cc4c(cc3[C@@H](O[C@@H]3O[C@@H]5CO[C@@H](C)O[C@H]5[C@H](O)[C@H]3O)[C@H]3COC(=O)[C@H]23)OCO4)cc(OC)c1O` [Etoposide]: the relative viability is, setting by setting: under setting [1], 0.938 ± 0.081; under setting [2], 0.935 ± 0.037; under setting [3], 0.985 ± 0.046; under setting [4], 0.845 ± 0.047.

With `Cc1cccc(-c2[nH]c(C(C)(C)C)nc2-c2ccc3nccnc3c2)n1`, the relative viability was 0.848 ± 0.048 under setting [1], 0.828 ± 0.086 under setting [2], 0.799 ± 0.036 under setting [3] and 0.887 ± 0.067 under setting [4].

Take `COc1cc2nccc(Oc3ccc(NC(=O)Nc4ccc(F)cc4F)c(F)c3)c2cc1OC`: the relative viability under setting [1] is 0.86 ± 0.097, the relative viability under setting [2] was 0.832 ± 0.051, the relative viability under setting [3] amounted to 0.916 ± 0.12 and the relative viability under setting [4] is 1.01 ± 0.075.

With `FC(F)c1nc2ccccc2n1-c1nc(N2CCOCC2)nc(N2CCOCC2)n1`, the relative viability is, setting by setting: under setting [1], 0.684 ± 0.12; under setting [2], 0.738 ± 0.044; under setting [3], 0.321 ± 0.1; under setting [4], 0.395 ± 0.033.

In the case of `COc1cc(Nc2c(C#N)cnc3cc(OCCCN4CCN(C)CC4)c(OC)cc23)c(Cl)cc1Cl` [Bosutinib(SKI-606)], the relative viability by setting is: under setting [1], 0.984 ± 0.052; under setting [2], 0.991 ± 0.061; under setting [3], 0.65 ± 0.061; under setting [4], 0.7617 ± 0.007.

As to `CC/C(=C(\c1ccccc1)c1ccc(OCCN(C)C)cc1)c1ccccc1` [Tamoxifen citrate], the relative viability runs as follows: under setting [1], 0.967 ± 0.075; under setting [2], 0.863 ± 0.019; under setting [3], 0.909 ± 0.13; under setting [4], 0.972 ± 0.024.

In the case of `Oc1ncnc2[nH]ncc12` [Allopurinol], the relative viability worked out at 0.988 ± 0.076 under setting [1], 0.996 ± 0.03 under setting [2], 0.952 ± 0.11 under setting [3] and 0.974 ± 0.066 under setting [4].

`S=c1[nH]cnc2nc[nH]c12` [Mercaptopurine]: the relative viability came out at 0.9493 ± 0.0049 under setting [1], 0.969 ± 0.053 under setting [2], 0.958 ± 0.067 under setting [3] and 0.984 ± 0.011 under setting [4].

Consider `CN(c1ncccc1CNc1nc(Nc2ccc3c(c2)CC(=O)N3)ncc1C(F)(F)F)S(C)(=O)=O`, for which the relative viability by setting is: under setting [1], 0.902 ± 0.22; under setting [2], 0.907 ± 0.16; under setting [3], 0.907 ± 0.12; under setting [4], 0.891 ± 0.13.

As for `NC(=O)Nc1cc(-c2cccc(F)c2)sc1C(=O)N[C@H]1CCCNC1`, the relative viability is, setting by setting: under setting [1], 0.407 ± 0.061; under setting [2], 0.389 ± 0.034; under setting [3], 0.253 ± 0.082; under setting [4], 0.194 ± 0.021.

Consider `OC[C@H]1O[C@@H](n2cnc3c2N=CNC[C@H]3O)C[C@@H]1O` [Pentostatin], for which the relative viability was 0.908 ± 0.068 under setting [1], 0.918 ± 0.062 under setting [2], 0.931 ± 0.076 under setting [3] and 0.914 ± 0.056 under setting [4].

With `COc1ccc(S(=O)(=O)N(C(C)=O)c2ccccc2/C=C/c2cc[n+]([O-])cc2)cc1`, the relative viability reads like this: under setting [1], 0.924 ± 0.032; under setting [2], 0.914 ± 0.033; under setting [3], 0.663 ± 0.032; under setting [4], 0.623 ± 0.056.

With `Cc1cc(Nc2cc(N3CCN(C)CC3)nc(Sc3ccc(NC(=O)C4CC4)cc3)n2)n[nH]1`, the relative viability turned out to be 0.766 ± 0.087 under setting [1], 0.717 ± 0.062 under setting [2], 0.584 ± 0.067 under setting [3] and 0.459 ± 0.052 under setting [4].

Turning to `Nc1nccc(Oc2ccc(NC(=O)c3c[nH]cc(-c4ccc(F)cc4)c3=O)cc2F)c1Cl`, the relative viability was determined as 0.87 ± 0.13 under setting [1], 0.882 ± 0.16 under setting [2], 1.14 ± 0.15 under setting [3] and 1.12 ± 0.18 under setting [4].

As for `CC(=O)Nc1cccc(-n2c(=O)n(C3CC3)c(=O)c3c(Nc4ccc(I)cc4F)n(C)c(=O)c(C)c32)c1`, the relative viability by setting is: under setting [1], 0.144 ± 0.01; under setting [2], 0.171 ± 0.011; under setting [3], 0.0602 ± 0.013; under setting [4], 0.0354 ± 0.0045.
